High-throughput results (PubChem)
An excerpt weighted towards active compounds, which were near 19% of everything screened.
IL-1B inflam inh: blocks inflammasome-driven IL-1 beta release; THP-1 LPS/ATP IL-1B secretion, AlphaLISA, 16 h; active compounds read low; activity change, % at 57.5 µM; hit rate 4.7% among 360,000; in the data active = activity change below about -50%; inconclusive = mostly about -30% to -49%
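THP-1 cells pretreated 1 hr with compounds (up to 57.5 uM final), then stimulated with LPS (250 ng/mL final) plus ATP (1.25 mM final); secreted IL-1B measured by AlphaLISA after 16 hr, decreased signal indicating inhibition.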
HT1080 IDH1KD tx: kills HT-1080 cells with IDH1 knockdown; Potency, µM (doses to about 46.1 µM), inactives show at the top dose activity, negative = toxicity, most hits filed as cytotoxic; HT-1080 IDH1 knockdown viability, ATP luminescence, 48 h; AID 686971; hit rate 2% among 360,000;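 also: potency is read from the fitted curve at half-maximal effect; 0% = DMSO wells and -100% = cell-free medium wells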
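Using the IDH1-knockdown HT-1080 line run in the same batch and compound series as the NT line, viability after 48 h at 37 °C was determined by CellTiter-Glo luminescence and expressed as % activity.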
HT1080NT lethal: kills 2HG-producing HT-1080-NT fibrosarcoma cells. HT-1080-NT fibrosarcoma viability, CellTiter-Glo ATP luminescence, 48 h. Potency, µM (highest dose often 46.1 µM), for the others: top-dose activity, negative = less viability, actives largely listed as cytotoxic. hit rate 1.6% among 360,000. AID 686970;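 also: NT is the 2HG producing partner of a matched IDH1 knockdown line; potency is read from the fitted curve at half-maximal effect; 0% = DMSO-treated cells and -100% = media-only wells without cells; nearly all actives have a fitted effect of over 55% in size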
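A 48-hour cytotoxicity screen used HT-1080-NT cells plated 2 hours before compound delivery. ATP-based CellTiter-Glo luminescence measured viability, normalized to DMSO and no-cell controls.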
TDP1 cell CPT: DT40-hTDP1 cell growth loss with CPT; chicken DT40 Tdp1-/-;hTDP1 cells + 20 nM CPT, ATP luminescence, 48 h; Potency, µM (series often up to 46.2 µM), for inactives: at the highest dose activity change, negative = growth inhibition, most hits filed as inhibitors; hit rate 12% among 420,000; AID 686979; also: potency is read from the fitted curve at half-maximal effect; nearly all actives have a fitted effect of over 55% in size
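Chicken DT40 Tdp1-/- cells complemented with human TDP1, 400 cells/well, exposed to compounds plus 20 nM camptothecin for at least 48 h at 37 C; viability read as ATP content by CellTiter-Glo luminescence.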
TDP1 cell noCPT: qHTS for Inhibitors of human tyrosyl-DNA phosphodiesterase 1 (TDP1): qHTS in cells in absence of CPT; DT40 Tdp1-/- hTDP1 cells, no CPT, ATP luminescence, 48 h; Potency, µM (titrated, usually from 46.2 µM), for the others: top-dose activity change, negative = growth inhibition, usual class: inhibitors; hit rate 15% among 420,000; AID 686978, 2013; also: potency is read from the fitted curve at half-maximal effect; nearly all actives have a fitted effect of over 55% in size
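Compound effects on proliferation are scored in DT40 Tdp1-/-;hTDP1 cells in the absence of CPT. ATP levels (CellTiter-Glo luminescence) are recorded after a ≥48 hr, 37 °C incubation.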
An asterisk follows results filed as active; i = inactive; ? = inconclusive; . = no result given; ! = not confirmed by another sample; [ ] = dose if it differs, or a comment. Unless noted, calls follow the shape of the dose curve; as a rule, active = well fitted curve in the direction sought with a large enough effect; inconclusive = small, poorly fitted or top-dose-only effect, or another doubt; inactive = no such curve, though single readings can be large; an effect the other way counts as inactive or inconclusive. Unless noted, % is scaled to controls: 0 for no effect and ±100 for the full control effect.

SMILES | IL-1B inflam inh | HT1080 IDH1KD tx | HT1080NT lethal | TDP1 cell CPT | TDP1 cell noCPT
Cc1ccc(-c2cc(-c3ccc(C)cc3)[n+](-c3ccc(C(=O)[O-])cc3)c(-c3ccc(C)cc3)c2)cc1 | 21 | -15% | -17% | ? | ?
O=C(c1cc(C(=O)NCc2ccccc2)c(=O)n(Cc2ccccc2)c1)c1cc(Cl)ccc1O | -3 | -24% | -20% | 7.3µM* | 8.2µM*
COc1cc(CC2C(=O)N(C)C(=O)N(C)C2=O)ccc1OCc1ccccc1 | 0 | 6% | 10% | ? | -19%
CCCCOc1ccc(C(=O)NCC(=O)N2CCN(C/C=C/c3ccccc3)CC2)cc1 | 23 | -18% | -10% | ? | 16µM*
CCCc1nc(SCC(=O)N2CCc3ccccc3C2)c2ccccc2n1 | -72* | ? | ? | ? | ?
CC(=O)OC1CC2(O)C3CCC4CC(O)CCC4(C)C3CCC2(C)C1C1=CC(=O)OC1 (configuration not stated) | -80* | 0.52µM* | 1.3µM* | ? | 8.2µM*
CC(C)CCOP(=O)(c1ccc(N(C)C)cc1)C(O)c1ccccc1 (configuration not stated) | 14 | 2% | -10% | ? | ?
CCOC(=O)[C@]12Cc3cc(Cl)ccc3[C@H]1N(C(C)C)C(=O)c1ccccc12 | . | 3.3µM* | 4.6µM* | 2.6µM* | 3.3µM*
CCOC(=O)[C@]12Cc3cc(OC)ccc3[C@H]1N(C)C(=O)c1ccccc12 | ? | 14% | 9% | -27% | ?
Cc1c(-c2cccc(Cl)c2)nc2ccccc2c1C(=O)N1CCC2(CC1)OCCO2 | i | ? | -8% | 21µM* | ?
O=C(COc1ccc2ccccc2c1)N1CCN(C2CCN(Cc3ccccc3)CC2)CC1 | -19 | -2% | -23% | 16µM* | ?
C=CCn1c(O)c(/C(C)=N/N2CCN(C)CC2)c(=O)[nH]c1=O | 21 | -4% | 0% | -3% | -11%
CC(=O)O[C@H]1CC[C@@]2(C)C(=CC[C@@H]3[C@@H]2CC[C@]2(C)C(=O)CC[C@@H]32)C1 | -23 | 6% | ? | ? | ?
Cc1ccc(-c2nn(Cc3ccccc3)cc2C=O)cc1C | -22 | -2% | -4% | ? | 16µM*
CN1[C@@H]2CC[C@H]1CC(O[C@@H](c1ccccc1)c1ccc(Cl)cc1)C2 (some centres not stated) | . | . | . | 2.7µM* | 4.2µM*
COc1cccc(C2=CC(c3cc(Br)ccc3F)n3nnnc3N2)c1 (configuration not stated) | . | . | . | 1.3µM* | 1.3µM*
Cc1ccc(Cl)cc1Nc1nn2c(=O)c3ccc(C(=O)NCc4cccs4)cc3nc2s1 | . | . | . | 15µM* | 16µM*
C=C(C)[C@H]1C2C(=O)O[C@H]1[C@H]1OC(=O)[C@@]34O[C@@H]3C[C@]2(O)[C@@]14C | . | . | . | -2% | -1%
CCN[C@H](C)Cc1cccc(C(F)(F)F)c1 | . | . | . | 3%[92.5 µM] | 4%[92.5 µM]
Oc1cccc[c]1[Hg][Cl] | . | . | . | 0.19µM* | 0.15µM*
CC1(C)[C@H](C=C(Cl)Cl)[C@H]1C(=O)OCc1c(F)c(F)cc(F)c1F | . | . | . | 30% | -4%
C[C@H](CO)N1C[C@H](C)[C@@H](CN(C)C(=O)c2ccc3c(c2)OCO3)Oc2cc(/C=C/c3ccccc3)ccc2S1(=O)=O | ? | -28% | -21% | 21µM* | 8.2µM*
Cc1ccc2c(c1)C1CN(C)CCC1N2C(=O)Nc1ccc(Cl)cc1 (configuration not stated) | -72* | ? | ? | ? | 26µM*
CC1OC(O[C@@H]2C(O)CC(O[C@@H]3C(O)C[C@@H](OC4CC[C@]5(C)[C@H](CC[C@H]6[C@@H]5CC[C@]5(C)C(C7=CC(=O)OC7)C(O)C[C@@]65O)C4)OC3C)OC2C)CC(O)C1O (some centres not stated) | . | . | . | 0% | -14%
COc1ccc2c3c1O[C@H]1[C@@H](O)C=C[C@H]4[C@@H](C2)N(C)CC[C@@]341 | . | . | . | -8%[92.5 µM] | 0%[92.5 µM]
SMILES | IL-1B inflam inh | HT1080 IDH1KD tx | HT1080NT lethal | TDP1 cell CPT | TDP1 cell noCPT
CC(C(O)c1ccccc1)N(C)CCOC(c1ccccc1)c1ccccc1 (configuration not stated) | . | . | . | 12µM* | 15µM*
O=C(c1ccc(C(F)(F)F)cc1)C1CCCN(C2CCSCC2)C1 (configuration not stated) | -9 | -19% | -16% | ? | ?
CCOC(=O)[C@]12Cc3cc(Cl)ccc3[C@H]1N(C)C(=O)c1ccccc12 | -62* | 1% | 3% | ? | ?
CCCCCSc1cc(O)c(C(CNC)C(C)C)cc1OC (configuration not stated) | -68* | ? | ? | ? | 16µM*
Cc1ccccc1-n1c(/C=C/c2ccc(O)cc2)nc2ccccc2c1=O | . | . | . | 9.2µM* | 5.8µM*
CC(C)c1ccc(OCC(=O)Nc2cc(-c3nc4ncccc4o3)ccc2Cl)cc1 | . | . | . | ? | 6.5µM*
CN1C[C@H](C(=O)N[C@]2(C)O[C@@]3(O)[C@@H]4CCCN4C(=O)[C@H](Cc4ccccc4)N3C2=O)CC2c3cccc4[nH]cc(c34)C[C@H]21 (some centres not stated) | -15 | ? | ? | ? | 18µM*!
S=P(NCCSCc1ccccc1)(N1CC1)N1CC1 | -21 | -18% | -10% | 3.7µM* | 7.3µM*
NCCc1ccc(OCc2ccccc2)c(OCc2ccccc2)c1 | -82* | ? | -25% | 16µM* | 12µM*
C=CCc1cc(C)ccc1OCCCC(C(=O)OCC)C(=O)OCC | 1 | 17% | 11% | -26% | ?
Cc1nnc(NC(=O)c2cccn(Cc3cccc(Cl)c3)c2=O)s1 | . | . | . | ? | -26%
COP(=S)(OC)Oc1ccc(S(N)(=O)=O)cc1 | . | . | . | -7% | -4%
COC(=O)C1=C(c2ccc(OCc3ccccc3)cc2)C[C@@H]2CC[C@H]1N2C(=O)NCCCc1ccccc1 | -11 | -24% | -1% | 15µM* | 13µM*
CCC12C=CCN3CCC4(c5ccc(OC)cc5N(C)C4[C@@](O)(C(=O)OC)C1OC(C)=O)C32 (some centres not stated) | . | . | . | -5% | -10%
CN(C)C(=O)Oc1cccc(NC(=O)c2ccccc2C(F)(F)F)c1 | 15 | 20% | 18% | -4% | -1%
C[C@@H]1O[C@H](C[N+](C)(C)C)C[C@@H]1O | . | . | . | 16% | -5%
CCSc1nnc(NC(=O)c2cccn(Cc3ccc(Cl)cc3)c2=O)s1 | . | . | . | 0% | 1%
C[C@H]1O[C@@H](O[C@H]2[C@@H](O)C[C@H](O[C@H]3[C@@H](O)C[C@H](O[C@H]4CC[C@@]5(C)[C@H](CC[C@@H]6[C@@H]5CC[C@]5(C)[C@@H](C7=CC(=O)OC7)CC[C@]65O)C4)O[C@@H]3C)O[C@@H]2C)C[C@H](O)[C@@H]1O | -76* | 0.15µM* | 0.21µM* | 0.3µM* | 0.3µM*
CCCCCn1c(=O)c(C(=O)Nc2ccccn2)c(O)c2ccccc21 | 15 | -7% | -8% | 3.7µM* | 4.6µM*
O=c1[nH]c2ccccc2n1C1CCN(C(c2ccccc2OC(F)(F)F)c2nnnn2-c2ccc3c(c2)OCCO3)CC1 (configuration not stated) | -56* | 23µM* | ? | 7.3µM* | 4.6µM*
Cc1cc(S(=O)(=O)NCc2ccccc2)ccc1OCC(=O)N1CCN(C)CC1 | 0 | 2% | -3% | 7% | -10%
O=C1NC(=S)NC(=O)C1=Cc1ccc(Br)s1 | -100* | ? | ? | 10µM* | 9.2µM*
